Our source for the growth inhibition values is PubChem BioAssay (NCI).

Molecules are shown by their SMILES. This is part of a sample that, as a whole, favours compounds with a hit. Of some 79,000 tested, about 15% had one in any assay. A number with no mark means an inactive call. The source made the active and inactive calls. Rule as the data show it: active = growth inhibition above about 70%; inactive = the rest.

The assay is described as follows: NCI Yeast Anticancer Drug Screen. Data for the rad52 strain (AID 147).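 Also: 0% = growth of vehicle-treated control cultures.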 As to conditions: S. cerevisiae rad52 mutant growth inhibition, hits give high values. How it is done: Growth inhibition of yeast strains with defined genetic alterations is measured as a screen for potential anti-cancer activity. Selected strains with alterations in DNA damage repair or cell cycle control were exposed to compounds and growth inhibition was measured relative to vehicle treated controls. The strain used in this assay is rad52

As for `Cc1ccc(CNc2ccc(Br)cc2)cc1`, the growth inhibition reads like this: (at 1.2 µM) 5%; (at 3.7 µM) 7%; (at 11.0 µM) 18%; (at 33.0 µM) 66%; (at 100.0 µM) 88% (active).

`Cn1ncc2cc3c(Nc4ccc(Cl)cc4)cccc3nc21`: the growth inhibition is 2% (at 1.2 µM); 2% (at 3.7 µM); 6% (at 11.0 µM); 39% (at 33.0 µM); 96% (active) (at 100.0 µM).

As to `Clc1c(Cl)c(Cl)c2n[nH]nc2c1Cl`, the growth inhibition is -30% (at 1.2 µM); -11% (at 3.7 µM); -20% (at 11.0 µM); -12% (at 33.0 µM); 65% (at 100.0 µM).

For the compound `COc1cc(N)ccc1Nc1c2ccccc2nc2ccccc12`, the growth inhibition is -4% (at 1.2 µM); 33% (at 3.7 µM); 70% (active) (at 11.0 µM); 82% (active) (at 33.0 µM); 86% (active) (at 100.0 µM).

`Nc1cc(F)cc2c1-c1ccc(F)cc1C2`: the growth inhibition by setting is: (at 1.2 µM) -1%; (at 3.7 µM) -1%; (at 11.0 µM) 3%; (at 33.0 µM) 30%; (at 100.0 µM) 92% (active).

Turning to `CC(=O)CC(=O)/C=C/c1cccs1`, the growth inhibition (at 1.2 µM) was -15%; the growth inhibition (at 3.7 µM) is -8%; the growth inhibition (at 11.0 µM) was 6%; the growth inhibition (at 33.0 µM) is 26%; the growth inhibition (at 100.0 µM) is 86% (active).

Regarding `CSc1s[s+]c(SC)c1-c1ccccc1`, the growth inhibition was 13% (at 1.2 µM); 4% (at 3.7 µM); 9% (at 11.0 µM); 54% (at 33.0 µM); 72% (active) (at 100.0 µM).

Turning to `Cc1ccc(Nc2n[nH]c(=S)s2)cc1`, the growth inhibition was -2% (at 1.2 µM); 2% (at 3.7 µM); 6% (at 11.0 µM); 74% (active) (at 33.0 µM); 94% (active) (at 100.0 µM).
